HT1080 IDH1KD tx = kills HT-1080 cells with IDH1 knockdown. HT-1080 IDH1 knockdown viability, ATP luminescence, 48 h. Potency, µM (highest dose often 46.1 µM), hits mostly cytotoxic. hit rate 2% among 360,000
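HT-1080-IDH1KD cells (IDH1 knocked down), 750/well in RPMI with 5% FBS, treated with compound 48 h at 37 degrees C. Viability by CellTiter-Glo luminescence, normalised to DMSO and no-cell wells; concentration-response curves classed.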
IL1B secr inh = blocks inflammasome-driven IL-1 beta release. THP-1 LPS/ATP IL-1B secretion, AlphaLISA, 16 h; hits give low values. activity change, % at 57.5 µM. hit rate 4.7% among 360,000. AID 743279; in the data active = activity change below about -50%; inconclusive = mostly about -30% to -49%
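THP-1 cells pretreated 1 hr with compounds (up to 57.5 uM final), then stimulated with LPS (250 ng/mL final) plus ATP (1.25 mM final); secreted IL-1B measured by AlphaLISA after 16 hr, decreased signal indicating inhibition.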
12-LOX inh = ALOX12 (human) lipoxygenase inhibition; P18054; purified 12hLO, xylenol orange hydroperoxide absorbance; Potency, µM (doses to about 108 µM), usual class: inhibitors; hit rate 1.1% among 580,000; AID 1671190
Target sequence (P18054 whole entry, looked up): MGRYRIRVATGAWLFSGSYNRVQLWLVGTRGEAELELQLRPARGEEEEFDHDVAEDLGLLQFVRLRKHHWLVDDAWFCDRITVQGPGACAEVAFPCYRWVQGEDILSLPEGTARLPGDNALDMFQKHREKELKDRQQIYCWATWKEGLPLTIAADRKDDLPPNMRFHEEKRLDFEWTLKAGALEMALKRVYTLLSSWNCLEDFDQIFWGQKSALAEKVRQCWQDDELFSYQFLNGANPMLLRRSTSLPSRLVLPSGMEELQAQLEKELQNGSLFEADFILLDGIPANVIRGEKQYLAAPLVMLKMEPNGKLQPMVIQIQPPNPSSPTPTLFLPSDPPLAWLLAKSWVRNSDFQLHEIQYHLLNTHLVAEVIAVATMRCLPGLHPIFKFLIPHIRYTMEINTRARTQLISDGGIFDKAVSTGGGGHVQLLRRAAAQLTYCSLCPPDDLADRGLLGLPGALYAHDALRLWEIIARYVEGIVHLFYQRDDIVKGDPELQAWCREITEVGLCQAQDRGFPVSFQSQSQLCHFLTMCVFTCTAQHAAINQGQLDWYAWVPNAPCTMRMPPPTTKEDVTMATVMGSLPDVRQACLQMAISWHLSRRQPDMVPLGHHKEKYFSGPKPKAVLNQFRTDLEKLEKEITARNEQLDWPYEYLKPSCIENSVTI
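Purified human 12hLO at 150 nM in 25 mM Hepes, 0.01% Triton X-100, pH 7.0, preincubated 15 min at room temperature with compound. Reaction started with 40 uM arachidonic acid, 30 min at room temperature. Hydroperoxide measured by Fe-xylenol orange, 573/405 nm absorbance ratio.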
TDP1 cell CPT = growth inhibition of DT40 Tdp1-/-;hTDP1 cells with camptothecin (screen for TDP1 inhibitors); chicken DT40 Tdp1-/-;hTDP1 cells + 20 nM CPT, ATP luminescence, 48 h; Potency, µM (highest dose often 46.2 µM), actives largely listed as inhibitors; hit rate 12% among 420,000; AID 686979; also: nearly all actives have a fitted effect of over 55% in size
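Chicken DT40 Tdp1-/- cells complemented with human TDP1, 400 cells/well, exposed to compounds plus 20 nM camptothecin for at least 48 h at 37 C; viability read as ATP content by CellTiter-Glo luminescence.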
HT1080-NT tox = kills 2HG-producing HT-1080-NT fibrosarcoma cells; hit rate 1.6% among 360,000; Potency, µM (series often up to 46.1 µM), usual class: cytotoxic; HT-1080-NT fibrosarcoma viability, CellTiter-Glo ATP luminescence, 48 h;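 also: NT is the 2HG producing partner of a matched IDH1 knockdown line; nearly all actives have a fitted effect of over 55% in size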
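Fibrosarcoma NT cells, 750 per well in 5% FBS RPMI, were exposed to compound for 48 hours. Viability: CellTiter-Glo luminescence.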
TDP1 cell noCPT = qHTS for Inhibitors of human tyrosyl-DNA phosphodiesterase 1 (TDP1): qHTS in cells in absence of CPT. DT40 Tdp1-/- hTDP1 cells, no CPT, ATP luminescence, 48 h. Potency, µM (titrated, usually from 46.2 µM), most hits filed as inhibitors. hit rate 15% among 420,000; also: nearly all actives have a fitted effect of over 55% in size
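Seeded 400 DT40-hTDP1 cells/well (vehicle DMSO, no 20 nM CPT); pinned compounds; ≥48 hr at 37 °C; CellTiter-Glo luminescence as viability measure.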
A number is an active result; n = inactive; u = inconclusive; x = no result shown; [ ] = another dose, or the depositor's remark. Many of the other results were omitted from the sample, so hits are more common in it than they were. Unless noted, calls follow the shape of the dose curve; as a rule, active = well fitted curve in the direction sought with a large enough effect; inconclusive = small, poorly fitted or top-dose-only effect, or another doubt; inactive = no such curve, though single readings can be large; an effect the other way counts as inactive or inconclusive.

SMILES	HT1080 IDH1KD tx	IL1B secr inh	12-LOX inh	TDP1 cell CPT	HT1080-NT tox	TDP1 cell noCPT
N#CCCCN1CCCCC1	x	x	n	x	x	x
Cc1ccc(C(=O)Nc2ncn(CC(=O)NCc3ccc(F)cc3)n2)cc1	x	x	n	x	x	x
OC(c1ccc(F)cc1)c1nc(-c2ccccc2)cs1 (stereo not drawn)	n	n	n	u	n	u
CC(C)Nc1sc(C(=O)c2ccccc2)c(N)c1C#N	x	x	n	x	x	x
c1ccc(CN2CCC(Nc3nc(-c4cccnc4)nc4ccccc34)CC2)cc1	21µM	-91	u	18µM	u	13µM
COc1cccc(CN(C)C(=O)C23CC4CC(C2)CC(c2ccccc2)(C4)C3)c1OC	x	x	n	x	x	x
CCN(CC)C(=O)c1ccc(-c2nnc(Nc3ccc(C(=O)N(C)C)cc3)c3ccccc23)cc1	n	u	n	u	n	16µM
COC(=O)Nc1nc2ccc(C(=O)c3ccc(F)cc3)cc2[nH]1	x	x	n	x	x	x
CCn1c(O)c(N=NC(=O)CNC(=O)c2ccco2)c2ccccc21	n	n	n	u	n	u
COc1cc(CSc2nnnn2-c2ccc(C)cc2)cc(OC)c1OC	n	-77	n	5.8µM	u	5µM
Cn1nc(C(=O)Nc2ccc(Oc3ccccc3)cc2)c2ccccc2c1=O	x	x	n	x	x	x
CN(CC(=O)NC(=O)NCc1ccccc1)CC(=O)Nc1ccc(Cl)c(Cl)c1	u	n	n	26µM	n	u
CC(C)C(=O)N1CCN(c2nc(-c3ccc(Cl)cc3)cs2)CC1	u	n	n	23.1µM	n	13µM
Cc1c(NC(=O)/C(C#N)=C/c2ccc(-c3ccc(Cl)c(Cl)c3)o2)c(=O)n(-c2ccccc2)n1C	n	-51.9	n	18.4µM	n	13µM
CCc1ccc(-n2c(C)nc3cc(C(=O)NCCc4ccccc4)ccc32)cc1	x	x	n	20.6µM	x	u
O=C(NNc1nc2ccccc2s1)c1ccc(F)cc1	n	n	n	n	n	n
COc1ccccc1Cn1cc(C(=O)c2ccc(C)cc2)c(=O)c2cc3c(cc21)OCCO3	x	x	n	15µM	x	21µM
CCOc1ccc(CCN2C(=O)C(=O)N([C@@H](CC(C)C)CN3CCC[C@H]3CN3C(=O)C(=O)NC[C@@H]3CC(C)C)C[C@@H]2Cc2ccc(O)cc2)cc1	u	-71.8	n	16.4µM	n	u
Cc1ccsc1/C=N/NC(=O)c1cccc2ccccc12	x	x	n	x	x	x
COc1ccc(CN2CCN(C(=O)c3c(-c4ccccc4)noc3C)CC2)cc1F	n	n	n	u	n	23µM
O=C(Nc1ccc(Nc2ccccc2)cc1)c1ccccc1	n	n	u	u	n	21µM
CCNc1ncc2ncc(=O)n(Cc3ccc(F)cc3)c2n1	x	x	u	18µM	x	u
COc1ccc(NC(=O)CN2C(=O)CC(c3ccc(C)c(C)c3)=Nc3ccccc32)cc1OC	x	x	n	u	x	u
CCOC(=O)c1cc([N+](=O)[O-])sc1NC(=O)c1ccc(S(=O)(=O)N2CC3(C)CC2CC(C)(C)C3)cc1 (stereo not drawn)	n	n	n	2.31µM	n	2.59µM
O=C(CCCC1=NS(=O)(=O)c2ccccc2N1)N1CCN(c2ccc(Cl)cc2)CC1	n	n	n	16.4µM	n	u
SMILES	HT1080 IDH1KD tx	IL1B secr inh	12-LOX inh	TDP1 cell CPT	HT1080-NT tox	TDP1 cell noCPT
COc1ccc(-c2csc(NC(=O)C3=COCCO3)n2)cc1OC	n	u	n	u	n	u
O=C(Nc1ncn[nH]1)c1cccc(S(=O)(=O)N2CCCCCC2)c1	x	x	n	x	x	x
COc1cccc(CCC(=O)N2CCC3(CC2)NC(=O)N(c2cccc(F)c2)N3)c1	x	x	5.6µM	x	x	x
Cc1nc2cc(-c3cccc(F)c3)nn2c(C)c1CCC(=O)NC1CCCCC1	x	x	n	n	x	n
COc1cc2ccccc2cc1C(=O)NCC(c1cccs1)N(C)C (stereo not drawn)	u	-76	n	u	n	16µM
Cc1c(C(=O)Nc2nccs2)sc2nc(-c3cccs3)cc(C(F)(F)F)c12	u	n	n	18.4µM	u	23.1µM
CC(C)c1nc2ccc(C(=O)NCc3ccccc3Br)cc2o1	x	x	n	u	x	16µM
COc1cc2c(cc1NC(=O)C(C)NCc1ccccc1)oc1ccccc12 (stereo not drawn)	u	n	n	u	u	16µM
COc1ccc(CN2CCOC[C@H]2c2ncc(-c3ccc(OC)cc3)[nH]2)cc1	x	x	n	x	x	x
CCOc1ccc2nc(N(CCCN(C)C)C(=O)c3ccc(S(=O)(=O)N4CCCC4)cc3)sc2c1	n	n	u	u	n	n
NC(=O)Cn1c(-c2nonc2N)nc2ccccc21	n	n	n	n	n	n
O=C(c1nc(-c2ccc(Cl)cc2Cl)c2ccccn12)N1CCN(c2ncccn2)CC1	x	x	n[6.33 µM]	x	x	x
C#CCNC(=O)[C@H]1C[C@@H](O)[C@H](O)[C@@H]2N=C(Nc3cccc(C(F)(F)F)c3)S[C@@H]21	x	x	n	x	x	x
CCC(=O)Nc1nc2ccc(S(C)(=O)=O)cc2s1	n	n	n	n	n	n
CCC[N+](CC#CCO)(CC#Cc1ccccc1)CCC	n	n	n	n	n	n
CC1=C[C@@H](CNC(=O)Cn2cnnn2)[C@H](C(C)C)C[C@H]1Cc1nc2ccccc2n1C	x	x	n	x	x	x
COC(=O)COc1ccc(C2C3=C(CC(C)(C)CC3=O)OC3=C2C(=O)CC(C)(C)C3)cc1OC	x	x	n	x	x	x
Cc1ccc(OCc2nnc(-c3ccccc3)o2)cc1	x	x	n	n	x	n
CC(C)(C)NC(=S)Nc1cccc(C(F)(F)F)c1	u	-90.4	u	u	n	25.9µM
COc1ccc(/C=C2\SC(=S)N(CCCC(=O)Nc3ccc(O)cc3)C2=O)cc1	u	-59	n	u	u	u
C[C@H]1[C@@H]2[C@@H](O)C([C@H](C)C(=O)NCc3cccs3)CC[C@@]2(C)CC[C@@H]1NC(=O)c1cnccn1 (stereo partly drawn)	x	x	n	x	x	x
Cc1cccc(OCCc2noc(C3CCCCN3S(C)(=O)=O)n2)c1 (stereo not drawn)	x	x	n	x	x	x
Cc1nc(-c2ccccc2)n(Cc2nc(-c3cccc(Cl)c3)oc2C)c(=O)c1CCO	x	x	n	x	x	x
Cc1ccc(OC(C)C(=O)Nc2ccc(Cl)cn2)c([N+](=O)[O-])n1 (stereo not drawn)	n	n	n	n	n	n
C/C(=N/NC(=O)c1ccc(O)cc1)c1ccc(Cl)cc1	x	x	n	x	x	x
Cc1[nH]c2ccccc2c1C(=O)C(C)Sc1nc2ccccc2c(=O)n1Cc1cccnc1 (stereo not drawn)	x	x	x	7.9µM	x	11µM
Cc1c(C(=O)Nc2ccc(C(C)C)cc2)sc2nc[nH]c(=O)c12	x	x	u	21µM	x	18µM
COc1ccc(C)cc1NC(=O)Cc1csc(NC(=O)Nc2ccccc2OC)n1	n	n	n	u	n	16.4µM

Compound activity from PubChem BioAssay.
